Data from PubChem BioAssay AID1851 (National Center for Advancing Translational Sciences (NCATS), 2009).
The whole screen tested about 16,000 compounds, of which about 5,800 (36%) were called active. About 23% were inconclusive and are not listed. The list shows a part of the results. A number with no mark means an inactive call. Calls follow the shape of the dose curve; as a rule, active = well fitted curve in the direction sought with a large enough effect; inconclusive = small, poorly fitted or top-dose-only effect, or effect the other way; inactive = no such curve, though single readings can be large or run the other way.

Molecular target: Cytochrome P450 2C19 (Homo sapiens) (UniProt P33261)
Assay: Cytochrome panel assay with activity outcomes
Details: recombinant CYP, pro-luciferin dealkylation, luminescence, p450-cyp2c19; series mostly up to 57.1 µM
% is scaled to controls: 0 for no effect and ±100 for the full control effect.

Cytochrome P450 2C19 (Homo sapiens), sequence (P33261 whole entry, looked up): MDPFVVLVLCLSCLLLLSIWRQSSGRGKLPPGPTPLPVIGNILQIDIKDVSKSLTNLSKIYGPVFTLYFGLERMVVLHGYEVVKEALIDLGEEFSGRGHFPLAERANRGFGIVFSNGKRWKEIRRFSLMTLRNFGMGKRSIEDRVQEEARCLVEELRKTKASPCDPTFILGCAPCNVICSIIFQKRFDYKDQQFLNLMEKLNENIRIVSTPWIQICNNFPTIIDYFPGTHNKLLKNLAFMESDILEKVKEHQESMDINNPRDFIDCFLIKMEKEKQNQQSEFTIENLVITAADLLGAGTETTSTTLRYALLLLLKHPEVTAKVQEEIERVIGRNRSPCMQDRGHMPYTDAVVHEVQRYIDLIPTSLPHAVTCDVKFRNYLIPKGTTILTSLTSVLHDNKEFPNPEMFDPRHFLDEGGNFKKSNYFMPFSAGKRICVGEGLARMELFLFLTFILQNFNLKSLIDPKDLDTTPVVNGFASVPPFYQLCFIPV

Compound | activity, negative = inhibition | AC50
Cc1ccc(CC(=O)N2CC(C)OC(C)C2)cc1 (stereo not drawn) |  | 8.91 µM (active)
O=C1C(=O)c2ccccc2C(O)=C1C1CCC(c2ccc(Cl)cc2)CC1 (stereo not drawn) |  | inactive
CC(C)c1nc2oc3ccccc3c(=O)c2c(=O)n1-c1ccccc1 |  | inactive
COc1ccc(-c2ccc(N)[n+](CCCC(=O)O)n2)cc1 |  | inactive
COc1ccc(-c2nn3cnnc3s2)cc1OC |  | 8.91 µM (active)
CCOC(=O)c1nnc(-c2ccccc2)nc1NCc1ccccc1 |  | 25.1 µM (active)
O=C(O)c1cccc2cccc(-c3cccc4cccc(C(=O)O)c34)c12 | -9.27% [at 11.4 µM] | 
C[C@@H]1O[C@H](O[C@@H]2[C@@H](Oc3cc(O)c4c(c3)O[C@H](c3ccc(O)cc3)CC4=O)O[C@@H](CO)[C@@H](O)[C@H]2O)[C@@H](O)[C@H](O)[C@@H]1O |  | inactive
CC(=O)Nc1ccc(N2CCCCC2)cc1 |  | 31.6 µM (active)
CC(=O)OC[C@@H]1O[C@H](C/C=N\O[C@@H](C)CN2CCCc3nc(C)c(C)cc32)C=C[C@@H]1OC(C)=O | 12.3% [at 11.4 µM] | 
COc1ccc(-c2nc3cnc(Nc4cccc(OC)c4)nc3n(CCC#N)c2=O)cc1 |  | inactive
COc1ccc(C[C@H](N)C(=O)N[C@@H]2[C@H](O)[C@H](n3cnc4c(N(C)C)ncnc43)O[C@@H]2CO)cc1 |  | inactive
Cc1ccccc1OCC(O)Cn1c2ccccc2c2ccccc21 (stereo not drawn) |  | 0.631 µM (active)
Cc1ccc(/C=C2\Sc3ccccc3C2=O)s1 |  | 1.26 µM (active)
C/C(=N\OC(=O)NC1CCCCC1)c1sc(-c2ccccc2)nc1C |  | 5.62 µM (active)
c1ccc([C@H](CCN2CCCC2)c2ccccn2)cc1 | -19.9% [at 11.4 µM] | 
Nc1[nH]c(=O)nc2c1ncn2[C@H]1O[C@@H](CO)[C@@H](O)[C@@H]1O | 25.3% [at 11.4 µM] | 
CC1(C)CO[C@H](CC(=O)O)CN1 |  | 5.01 µM (active)
Cc1cc(Cl)ccc1Oc1ncnc2oc(-c3ccccc3)cc12 |  | 1.12 µM (active)
O=C(COc1ccc(/C=N/NC(=O)c2ccccc2)cc1)Nc1ccc([N+](=O)[O-])cc1 |  | inactive
Cc1nc(S(=O)(=O)c2cccc(Cl)c2)nc2c1CCC2 |  | 15.8 µM (active)
CN(Cc1ccco1)c1nc(-c2ccccc2C(F)(F)F)nc2ccccc12 |  | 7.94 µM (active)
CN(C)c1ncc2ncc(=O)n(CCC#N)c2n1 |  | inactive
CNc1ncnc2c1ncn2[C@H]1C[C@@H](OP(=O)(O)O)[C@H](COP(=O)(O)O)O1 |  | inactive

Compound | activity, negative = inhibition | AC50
O=C(OCC(=O)c1cccs1)c1cccc(C(=O)OCC(=O)c2cccs2)n1 |  | 17.8 µM (active)
CO[C@@H]1COC(=O)C/C=C\[C@H](C)COC(=O)[C@H](C)NC(=O)C/C=C\[C@H]1C | -28.2% [at 11.4 µM] | 
Cn1c(CCNC(=O)c2ccccc2Cl)n[nH]c1=S |  | inactive
O=C(c1ccncc1)N1CCC2(CC1)CN(Cc1cc(C(F)(F)F)cc(C(F)(F)F)c1)C2 |  | inactive
C=C1CC[C@H](O)C/C1=C/C=C1\CCC[C@]2(C)[C@H]1CC[C@H]2[C@@H](C)/C=C\[C@@H](C)C(C)C |  | inactive
COCCNc1cc(-c2ccccc2C(F)(F)F)ncn1 |  | 7.94 µM (active)
O=C(O)c1ccc(C(=O)Nc2cccc3ccccc23)c(C(=O)O)c1 | 12.6% [at 11.4 µM] | 
Cc1ccc(S(=O)(=O)Nc2ccc(=O)n(Cc3ccc(Cl)c(Cl)c3)c2)cc1 |  | 0.158 µM (active)
CSc1nc(N)c2ncn([C@@H]3O[C@@H](COP(=O)(O)OP(=O)(O)O)[C@@H](O)[C@H]3O)c2n1 |  | inactive
CC1(C)C(=O)C(c2ccccc2)=C2CN3C(=O)N(CCc4ccccc4)C(=O)C3(Cc3ccccc3)C=C21 (stereo not drawn) |  | inactive
COc1ccc2cc(C(=O)CCC(=O)O)ccc2c1 |  | 2 µM (active)
CC(C)N(CC(=O)O)CC(=O)O | -17.1% [at 11.4 µM] | 
COc1ccc(NC(=O)CSc2nnc(C3CC3)n2-c2ccccc2)cc1 |  | 20 µM (active)
O=[N+]([O-])c1ccc(Cl)c(/C=N/N2CCN(Cc3ccccc3)CC2)c1 |  | 17.8 µM (active)
O=C(c1c(O)c2ccc(Cl)cc2[nH]c1=O)C1CC1 |  | inactive
CCOC(=O)N/N=C1/C[C@@H](O)[C@@H](O)[C@@H]2[C@@H]3C(=O)N(c4cccc(Oc5ccccc5)c4)C(=O)[C@H]3CC[C@H]12 | 42.4% [at 11.4 µM] | 
COc1ccc(NC(=O)N2CCC3(CC2)CCN(C(=O)c2cnccn2)CC3)cc1 |  | 25.1 µM (active)
Cc1cc(C)n(C(=O)CCCCCCCCC(=O)n2nc(C)cc2C)n1 |  | 3.55 µM (active)
CC1(C)C2([N+](=O)[O-])CN3CC1([N+](=O)[O-])CN(C2)C31CCCC1 |  | inactive
COc1cc(OC)cc(C(=O)Nc2ccccc2C(=O)N2CCCC2)c1 |  | 28.2 µM (active)
CCCCOC(OCCCC)[C@H](O)CSc1ccc2ccccc2c1 |  | 3.16 µM (active)
COC(=O)Cn1c(CN(Cc2ccccc2)Cc2ccccc2)nc2c1c(=O)[nH]c(=O)n2C |  | 28.2 µM (active)
CNc1cc(CSC)nc(SCc2ccc(Cl)c(Cl)c2)n1 |  | 0.794 µM (active)
COc1cc(NC(=O)c2cc(Cl)ccc2Cl)ccc1-c1cc2ccccc2oc1=O |  | 0.794 µM (active)

Compound | activity, negative = inhibition | AC50
N#CC(=C(/N)Sc1ccccc1N)/C(C#N)=C(/N)Sc1ccccc1N |  | inactive
C/C(=N\NC(=O)c1ccc(Cl)cc1)c1cccc(NC(=O)C(C)C)c1 |  | 17.8 µM (active)
Cn1cccc1C(=O)N1CCC2(CCCN(Cc3ccccc3)C2)CC1 |  | inactive
Clc1ccc2c(c1)C(N1CCNCC1)=Nc1ccccc1O2 |  | inactive
Clc1ccccc1-c1nc(Nc2ccncc2)c2ccccc2n1 |  | 5.01 µM (active)
Cc1ccccc1OC/C(O)=C(\C#N)c1nc2ccccc2[nH]1 |  | inactive
CCOC(=O)c1oc2ccccc2c1NC(=O)c1cc(OC)cc(OC)c1 |  | 25.1 µM (active)
CC[C@](N)(C(=O)O)C(C)C | 31.3% [at 11.4 µM] | 
O=C(CCC(=O)OCc1ccc(C(=O)Oc2ccccc2)cc1)Nc1cccc2ccccc12 |  | 11.2 µM (active)
COc1cccc(-c2cncnc2NCc2ccccc2OC)c1 |  | 2 µM (active)
Cc1cccc(CNc2nc(-c3cccnc3)nc3ccccc23)c1 |  | 10 µM (active)
CCNc1ncc2ncc(=O)n(Cc3cccc(OC)c3)c2n1 |  | 2 µM (active)
O=c1c2ccccc2nnn1CSc1nnnn1-c1ccccc1 |  | 7.94 µM (active)
Clc1ccc(C(c2nnnn2C2CCCC2)N2CCN(Cc3ccncc3)CC2)cc1 (stereo not drawn) |  | 0.224 µM (active)
COC(=O)[C@@]1(Cc2ccccc2)[C@H]2c3cc(C(=O)N(C)C)n(Cc4ccsc4Br)c3C[C@H]2CN1C(=O)c1ccccc1 |  | 2 µM (active)
N#Cc1cccc(NC(=O)N2CCCC3(CCN(C(=O)c4cnccn4)CC3)C2)c1 |  | inactive
CN(C)CCCN1c2ccccc2Sc2ccc3ccccc3c21 |  | 1 µM (active)
Cc1cc(N2CCOCC2)nc(SCc2ccc(Cl)cc2Cl)n1 |  | 2.24 µM (active)
COc1ccc2[nH]cc(CCNc3cc(-c4ccoc4)ncn3)c2c1 |  | 5.01 µM (active)
COc1ccccc1NCc1nnc(SCC(=O)N/N=C/c2ccco2)n1-c1ccc(Cl)cc1Cl |  | 4.47 µM (active)
CCC(=O)Nc1ccc(C(=O)CSc2nnc(-c3ccc(O)cc3)n2CC2CCCO2)cc1OC (stereo not drawn) |  | inactive
CCn1c2ccccc2c2nnc(NCCCO)nc21 | 5.92% [at 11.4 µM] | 
O=c1oc2cc(N=Cc3ccc4c(c3)OCO4)ccc2c2ccccc12 | -3.38% [at 11.4 µM] | 
N=C(N)SCCSC(=N)N | 2.37% [at 11.4 µM] | 

Compound | activity, negative = inhibition | AC50
CN1CC[C@@]2(CCCN(C(=O)c3cc(C(F)(F)F)cc(C(F)(F)F)c3)C2)C1 |  | inactive
O=c1c(-c2ccccc2)nc2cnc(N3CCOCC3)nc2n1C1CC1 |  | inactive
Cc1cnc2cc(Cl)ccc2c1SCC(=O)O | 24.8% [at 11.4 µM] | 
Cc1ccc(NC(=O)c2cc([N+](=O)[O-])ccc2NCc2cccnc2)cc1Cl |  | 0.0794 µM (active)
O=c1c(CCc2ccccc2)nc2cnc(Oc3cccc(Cl)c3)nc2n1C[C@H]1CCCO1 |  | 20 µM (active)
NC(=O)CN1CCOCCOCCOCCOCCOCC1 |  | inactive
Cc1cnc(CNc2ccnc(-c3c(C)noc3C)n2)cn1 |  | inactive
CO[C@H]1[C@H](O[C@H]2O[C@@H](C)[C@@H](O[C@@H]3C[C@](C)(O)[C@H](OC(=O)CC(C)C)[C@H](C)O3)[C@@H](N(C)C)[C@@H]2O)[C@@H](CC=O)C[C@@H](C)[C@@H](O)/C=C\C=C/C[C@@H](C)OC(=O)C[C@H]1OC(C)=O | 25.9% [at 25.6 µM] | 
Cc1ccc(Nc2nc(-c3sc(NC(=O)c4cccc(Cl)c4)nc3C)cs2)cc1 |  | 1.41 µM (active)
O=C(CSC1=NCCN1)Nc1ccccc1 | -1.95% [at 11.4 µM] | 
COc1ccc(-c2cn3c(C)c(C(=O)NCCN4CCOCC4)sc3n2)cc1 |  | inactive
CN(C)C(=O)c1ccc(-c2ccc3ncnc(Nc4ccccc4)c3c2)cc1 |  | inactive
CCOC(=O)c1[nH]c(C)c(/C(O)=C2\C(=O)C(=O)N(CCN3CCOCC3)C2c2cccs2)c1C (stereo not drawn) |  | 8.91 µM (active)
CCn1c(C)c(C)c2cc(C(=O)Nc3cccc(Cl)c3)ccc21 |  | 7.08 µM (active)
CNc1nc(Cl)nc(NC(C)(C)C)n1 |  | 14.1 µM (active)
CC(C)n1nnnc1-c1cc(Cl)cc(Cl)c1 |  | 7.94 µM (active)
CCOC(=O)N/N=C/c1ccc(F)cc1 |  | inactive
CN1c2ccccc2C(C)(C)C12C=Nc1c(cc(N3CCOCC3)c3ccccc13)O2 (stereo not drawn) |  | 3.55 µM (active)
COc1ccccc1-c1cncnc1NCc1cccc(C)c1 |  | 0.398 µM (active)
CCC(C)NC(=O)C1CCN(C(=O)c2ccccc2)CC1 (stereo not drawn) |  | inactive
CC(C)(SCc1ccccc1)[C@H](N)C(=O)O | 1.45% [at 11.4 µM] | 
